Compounds without any hit were thinned out: in the full panel of roughly 79,000, 15% have a hit. A number with no mark means an inactive call. Calls of active or inactive are those of the source. Cut-off read from the data, not from the text of the source: active = growth inhibition above about 70%; inactive = the rest.

Assay [1] in a line: NCI Yeast Anticancer Drug Screen. Data for the rad50 strain (AID 155).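 Note: 0% = growth of vehicle-only cultures of the same strain.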 To be noted: S. cerevisiae rad50 strain growth inhibition, hits give high values. The essentials: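 Inhibition values express reduced yeast growth in compound-treated cultures relative to vehicle-treated controls.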
Assay [2] in a line: NCI Yeast Anticancer Drug Screen. Data for the mec2-1 strain (AID 157). The following applies: S. cerevisiae mec2-1 strain, hits give high values. The essentials:
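Strain: mec2-1 (DNA repair/cell cycle alteration). Compound exposure, then growth measured; inhibition expressed relative to vehicle.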

Assay [3] can be described thus: NCI Yeast Anticancer Drug Screen. Data for the sgs1 mgt1 strain (AID 161).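 Note: 0% = growth of cultures given vehicle only.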 To be noted: S. cerevisiae sgs1 mgt1 strain, hits give high values. The essentials: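 Mutant yeast exposed to compound; growth scored against vehicle-only wells.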
Assay [4] can be described thus: NCI Yeast Anticancer Drug Screen. Data for the cln2 rad14 strain (AID 165).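 Note: 0% = growth equal to vehicle treated cultures.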 To be noted: S. cerevisiae cln2 rad14 strain, hits give high values. In a few lines:
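Compounds are applied to the cln2 rad14 yeast strain, and growth is then compared with that of vehicle-treated cultures to give inhibition.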

Assay [5] in a line: NCI Yeast Anticancer Drug Screen. Data for the bub3 strain (AID 167). To be noted: S. cerevisiae bub3 mutant strain, hits give high values. In a few lines: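 Steps: expose the mutant yeast strain to compound; grow alongside vehicle-treated cultures; measure growth; express inhibition against the vehicle cultures.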
Assay [6] in a line: NCI Yeast Anticancer Drug Screen. Data for the mlh1 rad18 strain (AID 175). To be noted: S. cerevisiae mlh1 rad18 strain growth inhibition, hits give high values. In a few lines: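 Read-out is yeast growth inhibition, calculated against vehicle-only controls. The compound was applied to a strain engineered with DNA damage repair alterations.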
Setting [7] is: at 5.0 µM (retest, dose inferred, filed as 0.5).
Where [8] appears, read: at 50.0 µM (retest, dose inferred, filed as 5.0).

Take `C/C(=C\N1CCN(c2ccc(Cl)cc2)C(C)C1)C(=O)c1ccccc1` (configuration not stated): the growth inhibition in assay [1] (setting [7]) is 7%; in assay [1] (setting [8]) it was 89% (active); in assay [1] (at 50.0 µM), 52.9%; in assay [2] (setting [7]) it was 4%; in assay [2] (setting [8]) it was 92% (active); in assay [2] (at 50.0 µM) it was 30.7%. The growth inhibition in assay [3] (setting [7]) is 15%; in assay [3] (setting [8]), 89% (active); in assay [3] (at 50.0 µM), 79.8% (active); in assay [4] (setting [7]) it was -2%; in assay [4] (setting [8]), 86% (active); in assay [4] (at 50.0 µM), 27.8%. Further, the growth inhibition in assay [5] (setting [7]) was -1%; in assay [5] (setting [8]), 92% (active); in assay [5] (at 50.0 µM), 24.9%; in assay [6] (setting [7]), 4%; in assay [6] (setting [8]), 87% (active); in assay [6] (at 50.0 µM), 57.3%.
For `O=c1c2cc(Br)ccc2ncn1COCc1ccccc1`, the growth inhibition in assay [1] (setting [7]) is 21%; in assay [1] (setting [8]) it was 20%; in assay [1] (at 50.0 µM), 7.3%; in assay [2] (setting [7]), 11%; in assay [2] (setting [8]), 11%; in assay [2] (at 50.0 µM), -4.1%. The growth inhibition in assay [3] (setting [7]) is 21%; in assay [3] (setting [8]), 19%; in assay [3] (at 50.0 µM) it was 87.2% (active); in assay [4] (setting [7]), 24%; in assay [4] (setting [8]), -12%; in assay [4] (at 50.0 µM) it was 54%. Besides, the growth inhibition was 15% in assay [5] (setting [7]); -21% in assay [5] (setting [8]); 83.5% (active) in assay [5] (at 50.0 µM); 27% in assay [6] (setting [7]); 24% in assay [6] (setting [8]); 43.3% in assay [6] (at 50.0 µM).
As to `CC(/C=C/C(O)=C1/C(=O)CNC1=O)=C\[C@@H](C)[C@H]1O[C@@]2(C)O[C@H](C(=O)[C@@H]3O[C@@]32C)[C@@H]1C`, the growth inhibition is 98% (active) in assay [1] (setting [7]); 99% (active) in assay [1] (setting [8]); 91.8% (active) in assay [1] (at 50.0 µM); 99% (active) in assay [2] (setting [7]); 99% (active) in assay [2] (setting [8]); 94.5% (active) in assay [2] (at 50.0 µM). The growth inhibition in assay [3] (setting [7]) was 98% (active); in assay [3] (setting [8]), 98% (active); in assay [3] (at 50.0 µM), 94.2% (active); in assay [4] (setting [7]), 97% (active); in assay [4] (setting [8]) it was 95% (active); in assay [4] (at 50.0 µM), 90.8% (active). Moreover, the growth inhibition in assay [5] (setting [7]) was 98% (active); in assay [5] (setting [8]) it was 99% (active); in assay [5] (at 50.0 µM), 93.4% (active); in assay [6] (setting [7]) it was 98% (active); in assay [6] (setting [8]), 98% (active); in assay [6] (at 50.0 µM), 90.3% (active).
As for `Clc1ccccc1/C=C/c1ccnc2ccccc12`, the growth inhibition in assay [1] (setting [7]) is 1%; in assay [1] (setting [8]), 99% (active); in assay [1] (at 50.0 µM), 97.7% (active); in assay [2] (setting [7]), 17%; in assay [2] (setting [8]), 99% (active); in assay [2] (at 50.0 µM), 97.8% (active). The growth inhibition in assay [3] (setting [7]) is 14%; in assay [3] (setting [8]) it was 99% (active); in assay [3] (at 50.0 µM), 97.9% (active); in assay [4] (setting [7]), -19%; in assay [4] (setting [8]) it was 98% (active); in assay [4] (at 50.0 µM), 96.8% (active). In addition, the growth inhibition in assay [5] (setting [7]) is -3%; in assay [5] (setting [8]) it was 99% (active); in assay [5] (at 50.0 µM), 97.9% (active); in assay [6] (setting [7]), -5%; in assay [6] (setting [8]) it was 99% (active); in assay [6] (at 50.0 µM), 98.2% (active).
For the molecule `Nc1nc(-c2ccccc2)c(N=Nc2c(Cl)cccc2Cl)s1`, the growth inhibition is -2% in assay [1] (setting [7]); 94% (active) in assay [1] (setting [8]); 96.5% (active) in assay [1] (at 50.0 µM); 21% in assay [2] (setting [7]); 95% (active) in assay [2] (setting [8]); 90.3% (active) in assay [2] (at 50.0 µM). In addition, the growth inhibition in assay [3] (setting [7]) is 9%; in assay [3] (setting [8]), 94% (active); in assay [3] (at 50.0 µM), 55.4%; in assay [4] (setting [7]) it was 17%; in assay [4] (setting [8]) it was 95% (active); in assay [4] (at 50.0 µM), 87.7% (active). Further, the growth inhibition was 13% in assay [5] (setting [7]); 94% (active) in assay [5] (setting [8]); 91% (active) in assay [5] (at 50.0 µM); 17% in assay [6] (setting [7]); 94% (active) in assay [6] (setting [8]); 96.8% (active) in assay [6] (at 50.0 µM).
Take `CCCN(CCC)C(=O)c1nc(N)nc(-c2ccc(OC)cc2)c1-c1ccc(OC)cc1`: the growth inhibition in assay [1] (setting [7]) was 9%; in assay [1] (setting [8]) it was 9%; in assay [1] (at 50.0 µM), -23.6%; in assay [2] (setting [7]), -1%; in assay [2] (setting [8]), -1%; in assay [2] (at 50.0 µM), -30.1%. The growth inhibition in assay [3] (setting [7]) was -6%; in assay [3] (setting [8]) it was -6%; in assay [3] (at 50.0 µM), 29.4%; in assay [4] (setting [7]), 0%; in assay [4] (setting [8]), 0%; in assay [4] (at 50.0 µM) it was 2.55%. Further, the growth inhibition in assay [5] (setting [7]) was -10%; in assay [5] (setting [8]), -10%; in assay [5] (at 50.0 µM) it was -21.4%; in assay [6] (setting [7]) it was -9%; in assay [6] (setting [8]) it was -9%; in assay [6] (at 50.0 µM), -42%.
Regarding `COC(=O)c1cc(-c2ccc([N+](=O)[O-])cc2)c2c(=O)n(-c3ccccc3)[nH]c2n1`, the growth inhibition in assay [1] (setting [7]) was 0%; in assay [1] (setting [8]), 84% (active); in assay [1] (at 50.0 µM) it was 89.8% (active); in assay [2] (setting [7]), -1%; in assay [2] (setting [8]), 75% (active); in assay [2] (at 50.0 µM) it was 91.1% (active). For the same molecule, the growth inhibition in assay [3] (setting [7]) is -1%; in assay [3] (setting [8]), 85% (active); in assay [3] (at 50.0 µM) it was 61.1%; in assay [4] (setting [7]), -3%; in assay [4] (setting [8]) it was 77% (active); in assay [4] (at 50.0 µM), 42.4%. The growth inhibition is -3% in assay [5] (setting [7]); 83% (active) in assay [5] (setting [8]); 50.2% in assay [5] (at 50.0 µM); -3% in assay [6] (setting [7]); 86% (active) in assay [6] (setting [8]); 92.2% (active) in assay [6] (at 50.0 µM).
With `O=[N+]([O-])c1ccc(NC(=S)N/N=C(\c2ccccc2)c2ccccn2)cc1`, the growth inhibition in assay [1] (setting [7]) is 8%; in assay [1] (setting [8]), 73% (active); in assay [1] (at 50.0 µM) it was 63.1%; in assay [2] (setting [7]), -32%; in assay [2] (setting [8]) it was 79% (active); in assay [2] (at 50.0 µM) it was 66.2%. The growth inhibition in assay [3] (setting [7]) is -19%; in assay [3] (setting [8]) it was 87% (active); in assay [3] (at 50.0 µM), 79.5% (active); in assay [4] (setting [7]), 19%; in assay [4] (setting [8]), 75% (active); in assay [4] (at 50.0 µM), 72.1% (active). The growth inhibition is -5% in assay [5] (setting [7]); 82% (active) in assay [5] (setting [8]); 80.8% (active) in assay [5] (at 50.0 µM); 11% in assay [6] (setting [7]); 89% (active) in assay [6] (setting [8]); 79.8% (active) in assay [6] (at 50.0 µM).
Consider `CCOC(=O)C(F)C(Br)C(=O)OCC` (configuration not stated), for which the growth inhibition is 22% in assay [1] (setting [7]); 98% (active) in assay [1] (setting [8]); 90.5% (active) in assay [1] (at 50.0 µM); 28% in assay [2] (setting [7]); 99% (active) in assay [2] (setting [8]); 91.8% (active) in assay [2] (at 50.0 µM). For the same molecule, the growth inhibition in assay [3] (setting [7]) was 100% (active); in assay [3] (setting [8]) it was 100% (active); in assay [3] (at 50.0 µM), 91.5% (active); in assay [4] (setting [7]), 98% (active); in assay [4] (setting [8]) it was 98% (active); in assay [4] (at 50.0 µM), 89.8% (active). Besides, the growth inhibition in assay [5] (setting [7]) was 99% (active); in assay [5] (setting [8]), 100% (active); in assay [5] (at 50.0 µM), 90.7% (active); in assay [6] (setting [7]) it was 49%; in assay [6] (setting [8]), 98% (active); in assay [6] (at 50.0 µM), 90% (active).
